Reference: PubChem BioAssay AID651742 (Broad Institute, 2012)
Out of some 5,600 compounds screened, about 780 (14%) were called active. Another 3% or so got no clear call; they are omitted. Only a sample is shown. Unmarked numbers belong to inactive results.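 The calls were made as follows: active = mean signal decrease across replicates above about 35% based on untreated-well scatter, with enough replicates individually passing (limit read from the data); inconclusive = no rule stated though some were filed; inactive = the rest.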

assay: NIH3T3 cell viability loss – cherry-pick, single point, cytotoxicity control for T. cruzi proliferation inhibitor project, confirmation (AID 651742); settings: NIH/3T3 viability, CellTiter-Glo ATP luminescence, 90 h; at 8.35 µM; hits give high values;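 also: 0% = median of neutral control wells and 100% = median of positive control wells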

Compound	cytotoxicity (signal decrease)
COc1ccc(C#Cc2ccc([C@H]3[C@H](CO)N4CCCCN(C(=O)Cc5ccccc5)C[C@@H]34)cc2)cc1	58.2% (active)
O=C(Cc1ccccn1)N1CCCCN2[C@@H](CO)[C@@H](c3ccc(C#Cc4ccccc4)cc3)[C@@H]2C1	33.5%
C/C=C/c1ccc([C@H]2[C@H](CO)N3CCCCN(C(=O)Cc4ccncc4)C[C@@H]23)cc1	11.1%
O=C(Cc1cccnc1)N1CCCCN2[C@@H](CO)[C@H](c3ccc(C#CC4CCCC4)cc3)[C@@H]2C1	23.3%
COc1ccc(-c2ccc([C@H]3[C@H](CO)N4CCCCN(C(=O)Cc5ccncc5)C[C@@H]34)cc2)cc1	17.6%
